A340 absorber: compound absorbs light at 340 nm; fold change at 10 µM; 65,000 tested, under 10 active; compound absorbance at 340 nm, fold over control; AID 708;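 active = at 10 µM dose, initial 340 nm absorbance at least 2 fold that of control wells; inactive = change under 2 fold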;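 also: initial absorbance extrapolated from kinetic A340 decline of NADH oxidation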
Spn DPM-DC inh: inhibitors of Streptococcus pneumoniae diphosphomevalonate decarboxylase | purified DPM-DC, PK/LDH coupled NADH fluorescence | calls only at 10 µM | 65,000 tested, 0.49% active;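 active = the 320 compounds with the highest percent inhibition in the single-dose primary screen, excluding strongly autofluorescent ones, cut at about 32% in these data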;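 also: kinetic rate of NADH fluorescence loss reporting ADP formed by the decarboxylase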
MK inhibit: S. pneumoniae mevalonate kinase inhibition | purified MK, PK/LDH-coupled NADH absorbance 340 nm | inhibition, % at 10 µM | 65,000 tested, 0.48% active;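 active = ranked among the strongest by inhibition in the single 10 µM screen, a fixed top-ranked set picked for dose follow-up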
Fluor 339 460: intrinsic fluorescence of library compounds, ex339/em460 – biochemical, MLSMR library, data from DPM-DC assay, artefact control, profiling panel. fluorescence fold increase at 10 µM. 65,000 tested, 5.5% active. compound autofluorescence, ex339/em460 nm, NADH buffer; hits give high values; 1 = no-compound wells, NADH background;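 active = at 10 µM, mean starting fluorescence two-fold or more over control wells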;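 also: signal is the first read of a kinetic run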
PMK inhibit: S. pneumoniae PMK inhibition; purified PMK, PK/LDH-coupled NADH absorbance 340 nm; 65,000 tested, 0.49% active; inhibition, % at 10 µM;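 active = top-ranked compounds by inhibition in the single 10 µM screen, taking a fixed number of the strongest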;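 also: 0% = full reaction with DMSO carrier and 100% = background rate without enzyme reaction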
NADH enzymes: blocks coupling enzymes of NAD/NADH assays; coupled PK/LDH NADH assays, four targets; IC50, µM (series often up to 10 µM), for the others: top-dose inhibition; 65,000 tested, 0.02% active; AID 774;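 active = single-dose screening hits from any of four coupled enzyme assays that gave an IC50 when retested across doses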;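 also: the DPM-DC format reads NADH fluorescence rather than 340 nm absorbance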
Active calls of the source: *; i = inactive; x = no result given; + = active, no number; [ ] = another dose, or the depositor's remark. Compounds with a hit are over-represented: about 6.5% of the library has one in this group of screens.

SMILES	A340 absorber	Spn DPM-DC inh	MK inhibit	Fluor 339 460	PMK inhibit	NADH enzymes
COc1cc(C)c(S(=O)(=O)N2CCCC2)cc1C	1	i	7	1.1	7	5%
CCOc1cccc2cc(-c3nnc(NCc4ccco4)s3)c(=O)oc12	1	i	0	2.2*	2	1%
O=c1oc2ccccc2n1CCn1c2ccccc2c2nc3ccccc3nc21	1	i	10	1.5	9.0*	8%
Cc1noc(C)c1C(=O)Nc1sc(C)c(C)c1C#N	1	i	11	1	0	4%
COC(=O)c1ccc(CSc2nc(C)nc3c2c(=O)n(C)c(=O)n3C)o1	1.1	i	5	1.1	0	2%
CCc1nnc(NC(=O)CN2CCOCC2)s1	1	i	5	1.1	4	3%
Cc1cnc(-c2nnc(N(C)C(=O)C3CCCO3)s2)cn1 (configuration not stated)	1	i	21	2.3*	16	20%
COc1ccccc1C(=O)N(Cc1nc(-c2ccc(Cl)cc2)no1)C(C)C	1	i	3	0.84	16	9%
CN(C)C=Nc1ncc2c3ccccc3n(Cc3ccccc3)c2c1C#N	1.1	x	5	3*	0	3%
c1nc(NCC2CCCO2)c2[nH]cnc2n1 (configuration not stated)	0.99	i	6	1.1	13	6%
CCOC(=O)c1cnc2c(-c3ccccc3)cnn2c1N	1.1	i	10	2.1*	0	3%
CCN1CCN(c2ncnc3c2sc2nc(N4CCOCC4)c4c(c23)CCC4)CC1	1.1	i	14	1.6	0	14%
CC1CCCCN1Cc1nc2c(c(=O)n(C)c(=O)n2C)n1Cc1cccc2ccccc12 (configuration not stated)	1	i	11	1.1	16	9%
O=C(Nc1ccc2c(c1)OCO2)C1Cc2ccccc2CN1S(=O)(=O)c1cccs1 (configuration not stated)	1	i	4	1	14	6%
COCCn1c(N)c(S(=O)(=O)c2cccs2)c2nc3ccccc3nc21	1.1	x	9	3.9*	10	10%
Cc1ccc2cc(CN(CC3CCCO3)S(=O)(=O)c3cccc4nsnc34)c(=O)[nH]c2c1 (configuration not stated)	1.1	i	8	1	3	5%
CCC(C)NC(=O)c1c(N)n(/N=C/c2ccccn2)c2nc3ccccc3nc12 (configuration not stated)	1.1	i	0	1.9	2	8%
CCSc1nnc(Cc2cc(=O)[nH]c(=O)[nH]2)n1-c1cc(C)ccc1C	0.99	i	11	1.1	15	9%
CC(=O)NC(CCS(C)(=O)=O)C(=O)Nc1c(C)cccc1C (configuration not stated)	1	i	47*	1.3	1	16%
N#Cc1nc(COc2ccccc2)oc1NCCCn1ccnc1	0.99	i	4	1.1	2	2%
CCc1ccc2[nH]c(=O)c(CN(CCCN3CCOCC3)C(=O)Nc3cccc(Cl)c3)cc2c1	1	i	8	1.2	15	8%
Cc1ccc(C2C=C(c3ccccc3OC(F)F)Nc3ncnn32)cc1 (configuration not stated)	1	i	13	2.1*	14	12%
OCCN(Cc1ccccc1)Cc1cccc(C(F)(F)F)c1	1.1	i	37	1.1	1	13%
Cc1oc2c(CN3CCOCC3)c(O)ccc2c(=O)c1-c1ccc(Br)cc1	0.99	x	6	3.1*	12	6%
CCCn1c(=N)c(C(=O)NCC2CCCO2)cc2c(=O)n3cccc(C)c3nc21 (configuration not stated)	1	x	13	3.7*	20	17%
SMILES	A340 absorber	Spn DPM-DC inh	MK inhibit	Fluor 339 460	PMK inhibit	NADH enzymes
Fc1ccc2c(Cl)c(-c3nnc(-c4cccs4)o3)sc2c1	1.1	x	1	3.6*	14	8%
CCOC(=O)CCn1c2nc(C)cc(C)c2c(=O)n1-c1ccccc1	1.1	x	3	4.5*	64*	34%
COCCOC(=O)C1=C(C)NC2=C(C(=O)CC(C)(C)C2)C1c1cccnc1 (configuration not stated)	1.1	x	11	3.8*	11	11%
COCCCn1c(=S)[nH]c2ccc(N3CCOCC3)cc2c1=O	1	+	4	3.8*	15	17%
CC1CN(C(=O)c2cc3c(s2)CCC3)CC(C)O1 (configuration not stated)	1	i	1	1.1	7	3%
CCCCn1c(SCC(=O)NCc2ccco2)nc2ccc(N3CCOCC3)cc2c1=O	1.1	i	3	3.8*	3	12%
CCCn1cnc2c(c1=O)c1nc3ccccc3nc1n2Cc1ccccc1OC	1	i	4	1.1	13	3%
C=CCc1ccccc1OCCCCN1CCCC1	1	i	45*	1	9	6%
O=C(Nc1cccc(-c2cn3cccnc3n2)c1)c1ccc(Br)o1	1.1	x	2	5.2*	13	8%
CC(=O)Nc1ccc(CN2CCN(c3cccc(C(F)(F)F)c3)CC2)cc1	1.1	i	43*	1.1	3	15%
O=C(CCn1c(=S)[nH]c2ccccc2c1=O)N1CCOCC1	1.1	i	8	1.1	1	3%
Cc1nc2c(C(=O)N3CCN(c4ccccn4)CC3)cnn2c(C)c1Cc1cccc(Cl)c1	1	i	0	1.3	11	4%
O=C(Nc1ccc2nc(-c3cccs3)[nH]c2c1)c1cccs1	1.2	i	9	2.4*	3	12%
CCOC(=O)c1sc(C)c(C(=O)NCCCN2CCOCC2)c1N	1.1	i	4	2.3*	4	7%
CCN(CC)CCN(Cc1cc2cc3c(cc2[nH]c1=O)OCCO3)C(=O)NC1CCCCC1	1.1	x	8	3.8*	16	12%
Cc1ccc(-c2nc(CS(=O)CC(=O)NC3CCC(C)CC3)c(C)o2)cc1 (configuration not stated)	1	i	8	1.1	7	5%
N#CCSc1nc2ccc(N3CCCCC3)cc2c(=O)n1Cc1ccccc1	1.1	i	3	3*	4	5%
COc1ccc(NC(=O)c2oc3ccccc3c2NC(=O)c2ccc(OC)c(OC)c2)c(OC)c1	1.1	x	0	5*	13	7%
CC1(C)OC(=O)C(=CNC(Cc2c[nH]c3ccccc23)C(=O)O)C(=O)O1 (configuration not stated)	1	i	0	1.1	9	4%
C=CCNS(=O)(=O)c1ccc(OCC(=O)OCC)cc1	1	i	6	1.1	1	4%
COC(=O)C(CC(C)C)Oc1ccc2c(C)cc(=O)oc2c1 (configuration not stated)	1.1	i	3	1.7	0	7%
COc1ccc(-c2cc(C(F)(F)F)nc(SCCC(=O)Nc3cc(C)on3)n2)cc1	1	+	13	1.8	8	21%
[N-]=[N+]=CC(=O)c1ccnc(C(=O)C=[N+]=[N-])c1	1.1	i	0	1.1	6	2%
CCc1ccc(-c2cn3nc(C)c(C)nc3n2)cc1	1.1	x	8	2.3*	0	4%
